Reference: PubChem BioAssay (NCI)
The panel holds about 83,000 compounds, 20% with a hit somewhere; the sample as a whole holds those more often.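 How to read the values: 0–100, growth inhibition (40 = 60% inhibited); 0, no net growth; -100 to 0, cell death (-40 = 40% of starting cells died; -100 = all dead).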 The source made the active and inactive calls.

These molecules were tested on NCI-H522 lung (assay: NCI-60 one-dose screen, 48 h (100 = growth as untreated, 0 = no growth, -100 = all killed)). Details: 10 µM unless noted.
Experimental: Growth inhibition of the NCI-H522 human Non-Small Cell Lung tumor cell line is measured as a screen for anti-cancer activity. Cells are grown in 96 well plates and exposed to the test compound for 48 hours. Compounds are tested at a single concentration, which is 10^-5 M for most compounds. The reported endpoint is percent growth (GI% or GIPRCNT), where numbers from 0 - 100% represent growth inhibition, and numbers from -100% - 0 represent cell death. For example, a value of 40 represents 60% growth inhibition. A value of 0 means no net growth occurred over the course of the experiment. A value of -40 indicates 40% of cells at the beginning of the experiment died by the end of the experiment. A value of -100 means all cells are dead at the end of the experiment.
NCI-60 Human Tumor Cell Lines Screen was performed using the standard one-dose NCI protocol, which is described in more detail at https://dtp.cancer.gov/discovery_development/nci-60/default.htm.
Compounds with GIPRCNT values below 10 were considered active. Activity score was based on GIPRCNT using the following formula: […]
Score is 0 for GIPRCNT values of 100 or above, 50 for GIPRCNT values of 0, and 100 for GIPRCNT values of -100.

| SMILES | growth |
| --- | --- |
| Cc1ccc2nc(NC(=O)CSc3nc(Nc4ccc([N+](=O)[O-])cc4)c(C#N)c(-c4ccccc4)n3)sc2c1 | 87.3% (inactive) |
| CC1SC(c2ccc(OCc3ccccc3)cc2)N(NC(=O)C(O)(c2ccccc2)c2ccccc2)C1=O (stereo not given) | 24.4% (inactive) |
| C=C1C(=O)O[C@H]2[C@H]1CC/C(COC(=O)C(=O)c1c[nH]c3ccccc13)=C\CC[C@@]1(C)O[C@@H]21 | -62% (active) |
| COc1cc2nc(Cl)nc(Nc3ccc(S(=O)(=O)Nc4nccs4)cc3)c2cc1OC | 91.3% (inactive) |
| Oc1ccc(CN2CCC(N3CCOCC3)CC2)c2cccnc12 | -14.9% (active) |
| Oc1c(CN2CCCC2)cc(COCc2ccc(Br)cc2)c2cccnc12 | -45% (active) |
| O=[N+]([O-])c1ccc(OCCO)cc1 | 102% (inactive) |
| COC(=O)[C@]12CC[C@@H](C)[C@H](C)[C@@H]1C1=CC[C@@H]3[C@@]4(C)C(C=O)=C[C@@](C)(COC(C)=O)C4=CC[C@@]3(C)[C@]1(C)CC2 | -30.5% (active) |
| O=C(N=c1oc2ccccc2cc1-c1cc2ccccc2[nH]1)c1ccc(Cl)cc1 | 14.2% (inactive) |
| OC(COc1ccccc1Cl)COc1ccccc1Cl | 88.3% (inactive) |
| Cc1cccc(NC(=O)CSc2nc3ccccc3[nH]2)c1 | 90.9% (inactive) |
| O=C1CCc2c(sc3[nH]c(=S)n(-c4ccc(OC(F)(F)F)cc4)c(=O)c23)C1 | 7.42% (active) |
| O=C(O)CN1C(=O)CCC1=O | 103% (inactive) |
| Cc1ccc(Cl)cc1NC(=O)c1cc2ccccc2cc1O | -18% (active) |
| COC(=O)CCC1=C(C)C2=NC1=CC1=NC(=CC3=NC(=Cc4[nH]c(/c(=C(/C)O)c4C)=C2)C(C(C)=O)=C3C)C(C)=C1CCC(=O)OC | 98.8% (inactive) |
| CC(C)=C[C@@H]1c2c(c3ccccc3n(C)c2=O)O[C@H]2c3c(c4ccccc4n(C)c3=O)OC(C)(C)[C@@H]12 | 53.4% (inactive) |
| CC/C=C\C/C=C\C[C@H](O)C/C=C1/C(=O)C=C[C@@H]1C/C=C\CCCC(=O)O | -22.8% (active) |
| c1ccc(-c2nc([P+](c3ccccc3)(c3ccccc3)c3ccccc3)c(N3CCOCC3)o2)cc1 | -3.16% (active) |
| C[C@]12CC[C@@H]3c4cc(OC(F)F)c(O)cc4CC[C@H]3[C@@H]1CC[C@@H]2OS(N)(=O)=O | 26% (inactive) |
| CSc1n(Cc2ccc3ccccc3c2)c(C)c[n+]1Cc1ccc2ccccc2c1 | -26.9% (active) |

| SMILES | growth |
| --- | --- |
| NCCCNc1nc2ccccc2c2c(=O)c3cccc(Cl)c3sc12 | -48.5% (active) |
| CS(=O)c1cccc(-c2ccc3nc(N)n(-c4ccc(C(F)(F)F)cc4)c(=O)c3c2)c1 (stereo not given) | 80.8% (inactive) |
| O=c1cc(C2NNC(=S)N2)c2ccc3ccccc3c2o1 (stereo not given) | 87.1% (inactive) |
| O=C(/C=C/c1c(Cl)nc2sccn12)c1nccs1 | 72.4% (inactive) |
| O=C(CSc1nccc(Nc2ccc(S(=O)(=O)Nc3nccs3)cc2)n1)c1ccc(F)cc1 | 88.6% (inactive) |
| O=C(/C=C/c1ccc(Cl)nc1)c1ccc(Cl)cc1Cl | 38.7% (inactive) |
| CCN1C(=O)N(CC)C2Nn3c(s/c(=C\c4cccc([N+](=O)[O-])c4)c3=O)=NC21 (stereo not given) | 18.5% (inactive) |
| COc1cc(OC)cc(C2CC(=O)Nc3c2c(C)nn3-c2nc3ccccc3[nH]2)c1 (stereo not given) | 3.99% (active) |
| COc1ccc(C2CC(c3cccc(OC)c3)=NN2C(=O)c2cc(OC)c(OC)c(OC)c2)cc1 (stereo not given) | 2.3% (active) |
| O=C(N/N=C/C=C/c1ccc([N+](=O)[O-])o1)c1cc2ccccc2cc1O | -62.9% (active) |
| Cc1cc(=O)[nH]c(N=Nc2c(O)[nH]c3ccccc23)n1 | 103% (inactive) |
| CC1O[C@@H](OC2[C@H](OC(=O)/C=C/c3ccc(O)c(O)c3)C(COC3O[C@H](C)C(O)C(O)[C@@H]3O)O[C@@H](OCCc3ccc(O)c(O)c3)[C@H]2O)[C@@H](O)C(O)[C@H]1O (stereo not given in full) | 86.6% (inactive) |
| CCN1C(=O)N(CC)C2Nn3c(s/c(=C4\C(=O)N(C)c5ccccc54)c3=O)=NC21 (stereo not given) | 0.903% (active) |
| CCOC(=O)c1c(-c2ccc(Cl)cc2)c(C#N)c(=O)n(-c2ccccc2CC)c1N | 92% (inactive) |
| CCOC(=O)C/C(C)=N\NC(=O)c1ccncc1 | 95.3% (inactive) |
| COc1ccc2oc3c(C)c4c(c(C)c3c2c1)C(=O)N(Cc1ccccc1)C4=O | 87.5% (inactive) |
| COc1ccc(Nc2nnc(SCc3ccccc3F)s2)cc1 | 75.4% (inactive) |
| COc1cccc(-c2nn(-c3ccccc3)cc2-c2ccnc(NCCCNC(=O)c3ccccc3)c2)c1 | 38.3% (inactive) |
| O=C1CCC2=C3C4CCCCC4C(=O)C4CCCC(OC2C1)C34 (stereo not given) | -32.4% (active) |
| O=C(/C=C/c1ccco1)c1ccc(Nc2nc(Nc3ccc(F)cc3)nc(Nc3ccc(Cl)cc3)n2)cc1 | 76.8% (inactive) |
